Assay results as given in PubChem BioAssay (NCATS).
Records with an inconclusive call do not appear. Unmarked numbers belong to inactive results. Calls come from the whole dose curve; as a rule, active = well fitted inhibition curve with a large enough effect; inconclusive = small, poorly fitted or top-dose-only effect; inactive = flat fitted curve, though single readings scatter.

tested on: MKL-1; experiment: qHTS assay to identify novel small-molecules to repurpose for Merkel cell carcinoma treatment (AID 1296009); details: MCC and control cell lines, CellTiter-Glo viability, 72 h; series mostly up to 46 µM; activity change, negative = cytotoxicity: at the top concentration; note: nearly all actives have a fitted effect of over 60% in size
In short: (§1)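 Cells were treated for 72 hr at 37 degree celsius with compounds in 8- or 11-point dose response. Viability was read by CellTiter-Glo luminescence, normalized to no-cell (cytotoxicity) and DMSO controls.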
% is set by controls: 0 for no effect and ±100 for the full control effect.

| Structure (SMILES) | activity change, negative = cytotoxicity |
| --- | --- |
| Cc1ncc([N+](=O)[O-])n1CC(O)CCl (stereo not drawn) | -9.02% |
| C[C@@H]1CCN(C(=O)[C@H](CCCN=C(N)N)NS(=O)(=O)c2cccc3c2NC[C@H](C)C3)[C@@H](C(=O)O)C1 | 4.68% |
| C[C@H](NC(CCc1ccccc1)C(=O)O)C(=O)N1CCC[C@H]1C(=O)O (stereo partly drawn) | 6.75% |
| Oc1ccc(C(O)CNCCCCCCNCC(O)c2ccc(O)c(O)c2)cc1O (stereo not drawn) | -3.8% |
| CCCCC(CC)COC(=O)c1ccccc1O (stereo not drawn) | -1.64% |
| N[C@H](C(=O)O)c1ccc(O)cc1 | -2.96% [at 16.1 µM] |
| NC(=O)NC(=O)Cc1ccccc1 | -2.11% |
| C#CCN(C)Cc1ccccc1 | 11.5% |
| NS(=O)(=O)c1cc2c(cc1C(F)(F)F)NC(Cc1ccccc1)NS2(=O)=O (stereo not drawn) | 19.6% |
| O=C1N=C(O)CN1/N=C/c1ccc(-c2ccc([N+](=O)[O-])cc2)o1 | 0.201% |
| CCCCCCCCCCCCCCCCCCOCC(O)CO (stereo not drawn) | 3.25% |
| NCCNCCNCCNCCN | -8% [at 9.22 µM] |
| CN(C)CCCO[C@@H]1[C@H]2OC(C)(C)O[C@H]2O[C@@H]1C(O)CO (stereo partly drawn) | 17.8% |
| OC[C@H]1O[C@@H](O[C@@H]2[C@@H](CO)O[C@](O)(CO)[C@H]2O)[C@H](O)[C@@H](O)[C@H]1O | -2.06% |
| N[C@@H](CSSC[C@H](N)C(=O)O)C(=O)O | 8.58% [at 0.597 µM] |
| CC1(C)CO[C@@H](CC(=O)O)CN1 | 8.33% |
| CC1=C(C/C=C(\C)CCC[C@H](C)CCC[C@H](C)CCCC(C)C)C(=O)c2ccccc2C1=O | 2.32% |
| COc1cc(C(=O)N2CCOCC2)cc(OC)c1OC | 3.52% |
| CCCCC/C(C=O)=C\c1ccccc1 | 5.36% |
| CC(=O)Nc1ccc(/C=N/NC(N)=S)cc1 | -5.93% |

| Structure (SMILES) | activity change, negative = cytotoxicity |
| --- | --- |
| O=C1OC(OC(=O)c2cccnc2Nc2cccc(C(F)(F)F)c2)c2ccccc21 (stereo not drawn) | 2.99% |
| O=C(O)CN1C(=O)c2cccc3cccc(c23)C1=O | 9.32% |
| CN1[C@@H]2CC[C@H]1CC(OC(=O)C(O)c1ccccc1)C2 (stereo partly drawn) | 5.29% |
| O=C(Oc1ccccc1C(=O)O)c1ccccc1O | 9.05% |
| CC(COc1ccccc1)NC(C)C(O)c1ccc(O)cc1 (stereo not drawn) | 14.1% |
| CCN(CC)CCOC(=O)C1(C2CCCCC2)CCCCC1 | 1.27% |
| Cc1cc(O)cc2c1O[C@](C)(CCC[C@H](C)CCC[C@H](C)CCCC(C)C)CC2 | 6.9% |
| O=S(=O)(O)c1cc(I)c(O)c2ncccc12 | 4.74% |
| Cc1ncc(COP(=O)(O)O)c(C=O)c1O | 0.422% |
| CO/N=C(\C(=O)N[C@@H]1C(=O)N2C(C(=O)O)=C(CSc3nc(=O)c(O)nn3C)CS[C@H]12)c1csc(N)n1 | 5% |
| O=C(O)COc1nn(Cc2ccccc2)c2ccccc12 | 0.453% |
| CCCc1c(OCCCCc2nn[nH]n2)ccc(C(C)=O)c1O | -3.02% |
| COc1ccc2cc1Oc1cc3c(cc1OC)CC[N+](C)(C)[C@H]3Cc1ccc(cc1)Oc1c(OC)c(OC)cc3c1[C@@H](C2)[N+](C)(C)CC3 | 10.6% |
| NC1CCN(c2cccc(Cl)n2)CC1 | 3.85% |
| Nc1cc(=O)[nH]c(N)n1 | 2.52% |
| CC(O)COc1ccccc1 (stereo not drawn) | 5.52% |
| CC1CC(OC(=O)C(O)c2ccccc2)CC(C)(C)N1C (stereo not drawn) | 0.388% |
| O=C1O[C@H](CO)[C@@H](O)[C@H](O)[C@H]1O | 1.69% |
| NC(CSCC(=O)O)C(=O)O (stereo not drawn) | 5.39% |

tested on: MKL-2; experiment: as above; details: MCC and control cell lines, CellTiter-Glo viability, 72 h; series mostly up to 46 µM; activity change, negative = cytotoxicity: at the top concentration
In short: as §1

| Structure (SMILES) | activity change, negative = cytotoxicity |
| --- | --- |
| Cc1ncc([N+](=O)[O-])n1CC(O)CCl (stereo not drawn) | 3.76% |
| C[C@@H]1CCN(C(=O)[C@H](CCCN=C(N)N)NS(=O)(=O)c2cccc3c2NC[C@H](C)C3)[C@@H](C(=O)O)C1 | 7.15% |
| C[C@H](NC(CCc1ccccc1)C(=O)O)C(=O)N1CCC[C@H]1C(=O)O (stereo partly drawn) | 21.4% |
| Oc1ccc(C(O)CNCCCCCCNCC(O)c2ccc(O)c(O)c2)cc1O (stereo not drawn) | -14.4% |
| CCCCC(CC)COC(=O)c1ccccc1O (stereo not drawn) | 12% |
| N[C@H](C(=O)O)c1ccc(O)cc1 | 8.77% [at 16.1 µM] |
| NC(=O)NC(=O)Cc1ccccc1 | -1.98% |
| C#CCN(C)Cc1ccccc1 | 9% |
| NS(=O)(=O)c1cc2c(cc1C(F)(F)F)NC(Cc1ccccc1)NS2(=O)=O (stereo not drawn) | 19.4% |
| O=C1N=C(O)CN1/N=C/c1ccc(-c2ccc([N+](=O)[O-])cc2)o1 | 11.4% |
| CCCCCCCCCCCCCCCCCCOCC(O)CO (stereo not drawn) | 20% |
| NCCNCCNCCNCCN | -0.706% [at 9.22 µM] |
| CN(C)CCCO[C@@H]1[C@H]2OC(C)(C)O[C@H]2O[C@@H]1C(O)CO (stereo partly drawn) | 10.6% |
| OC[C@H]1O[C@@H](O[C@@H]2[C@@H](CO)O[C@](O)(CO)[C@H]2O)[C@H](O)[C@@H](O)[C@H]1O | 2.21% |
| N[C@@H](CSSC[C@H](N)C(=O)O)C(=O)O | 18.8% [at 0.597 µM] |
| CC1(C)CO[C@@H](CC(=O)O)CN1 | 3.08% |
| CC1=C(C/C=C(\C)CCC[C@H](C)CCC[C@H](C)CCCC(C)C)C(=O)c2ccccc2C1=O | 14.3% |
| COc1cc(C(=O)N2CCOCC2)cc(OC)c1OC | 10.5% |
| CCCCC/C(C=O)=C\c1ccccc1 | 0.182% |
| CC(=O)Nc1ccc(/C=N/NC(N)=S)cc1 | -18.5% |

| Structure (SMILES) | activity change, negative = cytotoxicity |
| --- | --- |
| O=C1OC(OC(=O)c2cccnc2Nc2cccc(C(F)(F)F)c2)c2ccccc21 (stereo not drawn) | -7.74% |
| O=C(O)CN1C(=O)c2cccc3cccc(c23)C1=O | -26% |
| CN1[C@@H]2CC[C@H]1CC(OC(=O)C(O)c1ccccc1)C2 (stereo partly drawn) | 2.88% |
| O=C(Oc1ccccc1C(=O)O)c1ccccc1O | 0.0642% |
| CC(COc1ccccc1)NC(C)C(O)c1ccc(O)cc1 (stereo not drawn) | 12.9% |
| CCN(CC)CCOC(=O)C1(C2CCCCC2)CCCCC1 | -9.73% |
| Cc1cc(O)cc2c1O[C@](C)(CCC[C@H](C)CCC[C@H](C)CCCC(C)C)CC2 | 20.1% |
| O=S(=O)(O)c1cc(I)c(O)c2ncccc12 | -3.64% |
| Cc1ncc(COP(=O)(O)O)c(C=O)c1O | 6.05% |
| CO/N=C(\C(=O)N[C@@H]1C(=O)N2C(C(=O)O)=C(CSc3nc(=O)c(O)nn3C)CS[C@H]12)c1csc(N)n1 | -11.3% |
| O=C(O)COc1nn(Cc2ccccc2)c2ccccc12 | 3.93% |
| CCCc1c(OCCCCc2nn[nH]n2)ccc(C(C)=O)c1O | 1.45% |
| COc1ccc2cc1Oc1cc3c(cc1OC)CC[N+](C)(C)[C@H]3Cc1ccc(cc1)Oc1c(OC)c(OC)cc3c1[C@@H](C2)[N+](C)(C)CC3 | 13.1% |
| NC1CCN(c2cccc(Cl)n2)CC1 | -8.64% |
| Nc1cc(=O)[nH]c(N)n1 | -3.94% |
| CC(O)COc1ccccc1 (stereo not drawn) | 16.7% |
| CC1CC(OC(=O)C(O)c2ccccc2)CC(C)(C)N1C (stereo not drawn) | 0.385% |
| O=C1O[C@H](CO)[C@@H](O)[C@H](O)[C@H]1O | 8.75% |
| NC(CSCC(=O)O)C(=O)O (stereo not drawn) | 2.29% |
